Laboratory results from PubChem BioAssay AID1159580 (chemical genetic matrix, 2015).
Several values for one entry are separate records, joined by “and”; a condition that tells them apart may be missing. Equal entries are not always repeated. About 2,000 (36%) of roughly 5,500 compounds were called active. Not shown: some 18% with an inconclusive outcome. No stated cut-off is given here; in the data, active means normalized growth mostly below about 0.91 (no sharp cut-off); inconclusive means no clear call, values can overlap the other calls; inactive means mostly above about 0.92. The list shows a part of the results.

Test: chemical genetic growth profiling, strain panel (AID 1159580);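 further: tested at 20 µM; growth read once vehicle control cultures reached saturation at 30 °C; 1 = growth at the plate median or of vehicle wells; lower values mean less growth of the strain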
Conditions: S. cerevisiae deletion strains, growth OD

Measured: normalized growth

COc1cc(C(=O)O)cc(OC)c1O
inactive: locus YBR021W, strain FUR4, active compounds read low 1.08 | locus YBR229C, strain ROT2, active compounds read low 0.951 | locus YCL029C, strain bik1, active compounds read low 0.976 | locus YDL035C, strain GPR1, active compounds read low 1.01 | locus YDL074C, strain BRE1, active compounds read low 0.961 | locus YDL101C, strain DUN1, active compounds read low 0.982 | locus YDL185W, strain tfp1, active compounds read low 0.987 | locus YDL192W, strain arf1, active compounds read low 0.98 | locus YDR101C, strain arx1, active compounds read low 0.972 | locus YDR150W, strain NUM1, active compounds read low 0.979 | locus YDR162C, strain NBP2, active compounds read low 1.01 | locus YDR318W, strain mcm21, active compounds read low 1 | locus YDR388W, active compounds read low 0.978 | locus YDR502C, strain sam2, active compounds read low 0.982 | locus YEL061C, strain CIN8, active compounds read low 0.986 | locus YER110C, active compounds read low 0.977 | locus YER155C, strain BEM2, active compounds read low 1 | locus YER167W, strain BCK2, active compounds read low 1 | locus YGL078C, strain dbp3, active compounds read low 0.986 | locus YGL086W, strain mad1, active compounds read low 0.978 | locus YGL248W, strain PDE1, active compounds read low 0.985 | locus YGR135W, strain pre9, active compounds read low 1.05 | locus YGR229C, strain SMI1, active compounds read low 1.01 | locus YGR252W, strain gcn5, active compounds read low 1.04 | locus YHR030C, strain SLT2, active compounds read low 1.04 and 0.994 | locus YHR079C, strain IRE1 (second series), active compounds read low 0.977 | locus YHR079C, strain IRE1, active compounds read low 1.02 | locus YHR094C, strain hxt1, active compounds read low 0.984 | locus YHR129C, strain ARP1, active compounds read low 0.997 | locus YHR200W, strain rpn10, active compounds read low 0.98 | locus YIL066C, strain RNR3, active compounds read low 0.981 | locus YIL073C, strain SPO22, active compounds read low 0.983 | locus YIL125W, strain kgd1, active compounds read low 0.987 | locus YIR030C, strain dcg1, active compounds read low 0.988 | locus YJL095W, strain BCK1, active compounds read low 1.03 and 0.981 | locus YJL134W, strain LCB3, active compounds read low 0.994 | locus YJL168C, strain set2, active compounds read low 0.975 | locus YJL187C, strain SWE1 (second series), active compounds read low 0.971 | locus YJR043C, strain POL32, active compounds read low 0.991 | locus YJR066W, strain TOR1, active compounds read low 0.96 | locus YJR075W, strain HOC1, active compounds read low 0.997 | locus YKL009W, strain mrt4, active compounds read low 0.983 | locus YKL068W, active compounds read low 0.989 | locus YKL085W, strain MDH1 (second series), active compounds read low 0.983 | locus YKL085W, strain MDH1, active compounds read low 0.983 | locus YKR001C, strain vps1, active compounds read low 0.981 | locus YLR039C, strain RIC1, active compounds read low 0.952 | locus YLR058C, strain SHM2, active compounds read low 0.98 | locus YLR102C, strain apc9, active compounds read low 0.985 | locus YLR113W, strain HOG1, active compounds read low 1.01 | locus YLR262C, strain YPT6, active compounds read low 0.963 | locus YLR268W, strain sec22, active compounds read low 0.991 | locus YLR330W, strain CHS5, active compounds read low 0.996 | locus YLR342W, strain FKS1 (second series), active compounds read low 1.05 | locus YLR371W, strain rom2, active compounds read low 0.965 | locus YLR418C, strain cdc73, active compounds read low 1.01 | locus YML016C, strain PPZ1, active compounds read low 0.984 | locus YML032C, strain rad52, active compounds read low 0.975 | locus YML124C, strain tub3, active compounds read low 0.979 | locus YMR078C, strain ctf18, active compounds read low 0.977 | locus YMR223W, strain ubp8, active compounds read low 1.04 | locus YMR307W, strain GAS1, active compounds read low 1.01 | locus YNL067W, strain RPL9B, active compounds read low 0.962 | locus YNL128W, strain TEP1, active compounds read low 0.989 | locus YNL183C, strain NPR1, active compounds read low 0.979 | locus YNL233W, strain BNI4, active compounds read low 0.982 | locus YNL250W, strain rad50, active compounds read low 0.976 | locus YNL271C, strain bni1, active compounds read low 0.987 | locus YNL298W, strain CLA4, active compounds read low 0.994 | locus YNL307C, strain MCK1, active compounds read low 0.987 | locus YNR052C, strain pop2, active compounds read low 0.993 | locus YOL012C, strain htz1 1.1 | locus YOL147C, strain pex11, active compounds read low 0.984 | locus YOR061W, strain CKA2, active compounds read low 0.964 | locus YOR069W, strain VPS5, active compounds read low 0.995 | locus YOR136W, strain idh2, active compounds read low 0.971 | locus YOR144C, strain elg1, active compounds read low 0.991 | locus YOR184W, strain ser1, active compounds read low 0.992 | locus YOR231W, strain MKK1, active compounds read low 1.04 | locus YOR316C, strain cot1, active compounds read low 0.97 | locus YPL241C, strain CIN2, active compounds read low 0.999 | locus YPL256C, strain CLN2, active compounds read low 1.04 | locus YPR119W, strain clb2, active compounds read low 0.97 | locus YPR141C, strain kar3, active compounds read low 0.969 | locus YPR163C, strain tif3, active compounds read low 0.989 | locus YPR167C, strain met16, active compounds read low 0.988 | strain wtn01, active compounds read low 1
